# Experimental data published in the supplement of paper PMC11732987, “Enantioselective OTUD7B fragment discovery through chemoproteomics screening and high-throughput optimisation” (Communications Chemistry, 2025).
# Unmarked numbers belong to inactive results.
# Key:
# Assay in all cases: log2 ratio of Biotin-Ahx-Ub-VS probe labelling (fragment/DMSO); higher = less target engagement (more negative = stronger competition), active = hit call of the paper (q ≤ 0.05, log2 ratio ≤ -1)
# Conditions in all cases: compound concentration: 200 uM; treatment time: 3 h
# OTUD6B = target: T1, OTUD6B (UniProt Q8N6M0)
# T1 sequence (whole entry): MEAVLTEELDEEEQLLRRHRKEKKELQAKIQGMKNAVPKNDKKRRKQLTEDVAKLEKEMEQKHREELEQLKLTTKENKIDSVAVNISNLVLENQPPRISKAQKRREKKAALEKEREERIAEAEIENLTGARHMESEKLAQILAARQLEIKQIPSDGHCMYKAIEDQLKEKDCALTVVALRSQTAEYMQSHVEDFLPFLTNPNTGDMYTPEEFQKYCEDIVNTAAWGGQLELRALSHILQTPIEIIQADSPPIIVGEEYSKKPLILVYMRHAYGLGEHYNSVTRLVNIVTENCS
# In short: (§1)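 Average log2 ratios of fragment over vehicle were obtained by unpaired t-test from global-median-normalised Spectronaut label-free quantities. Proteins with ≥2 unique peptides were included. HEK293T lysate (495 µg per sample) was treated in triplicate with fragment at 200 µM or vehicle for 3 h, then with Biotin-Ahx-Ub-VS at 0.5 µM final for 1 h, and labelled DUBs were NeutrAvidin-enriched and run by diaPASEF LC-MS/MS.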
# OTUD7B = target: T2, OTUD7B (UniProt Q6GQQ9)
# T2 sequence (whole entry): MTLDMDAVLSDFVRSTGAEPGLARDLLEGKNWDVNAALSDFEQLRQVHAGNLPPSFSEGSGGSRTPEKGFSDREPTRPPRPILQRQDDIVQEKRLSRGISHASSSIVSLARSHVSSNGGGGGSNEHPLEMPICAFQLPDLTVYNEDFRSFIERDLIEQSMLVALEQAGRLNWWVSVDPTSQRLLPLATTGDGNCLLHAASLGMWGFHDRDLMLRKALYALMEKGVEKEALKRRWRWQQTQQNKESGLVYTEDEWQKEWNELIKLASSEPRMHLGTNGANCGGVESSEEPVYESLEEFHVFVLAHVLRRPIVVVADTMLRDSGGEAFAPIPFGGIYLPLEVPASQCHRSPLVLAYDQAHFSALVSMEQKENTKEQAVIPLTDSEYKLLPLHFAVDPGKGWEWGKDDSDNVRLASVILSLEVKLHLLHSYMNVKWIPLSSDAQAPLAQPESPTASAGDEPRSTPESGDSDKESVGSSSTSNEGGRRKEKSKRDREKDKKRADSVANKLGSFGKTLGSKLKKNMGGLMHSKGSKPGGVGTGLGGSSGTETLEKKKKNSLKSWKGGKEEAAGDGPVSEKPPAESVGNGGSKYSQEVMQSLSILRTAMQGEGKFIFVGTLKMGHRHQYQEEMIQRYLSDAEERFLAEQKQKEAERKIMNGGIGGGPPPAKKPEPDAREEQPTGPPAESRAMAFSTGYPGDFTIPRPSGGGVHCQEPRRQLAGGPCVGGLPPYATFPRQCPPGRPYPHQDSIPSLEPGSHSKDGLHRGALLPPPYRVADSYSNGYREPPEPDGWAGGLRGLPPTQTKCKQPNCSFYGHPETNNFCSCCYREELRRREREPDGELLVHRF
# In short: as §1
# PRPF8 = PRPF8 (UniProt Q6P2Q9)
# In short: as §1
# PSMD7 = target: T3, PSMD7 (UniProt P51665)
# T3 sequence (whole entry): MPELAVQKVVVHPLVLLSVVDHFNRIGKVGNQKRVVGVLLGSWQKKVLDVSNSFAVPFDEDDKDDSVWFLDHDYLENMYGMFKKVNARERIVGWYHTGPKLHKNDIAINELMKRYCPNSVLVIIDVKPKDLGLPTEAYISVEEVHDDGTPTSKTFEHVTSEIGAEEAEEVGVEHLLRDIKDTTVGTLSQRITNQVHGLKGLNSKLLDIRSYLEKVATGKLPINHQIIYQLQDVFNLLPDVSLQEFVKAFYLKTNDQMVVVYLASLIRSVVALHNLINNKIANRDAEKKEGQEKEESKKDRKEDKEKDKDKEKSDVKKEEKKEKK
# In short: as §1
# UCHL1 = UCHL1 (UniProt P09936)
# Chain of UCHL1 (P09936 whole entry, looked up): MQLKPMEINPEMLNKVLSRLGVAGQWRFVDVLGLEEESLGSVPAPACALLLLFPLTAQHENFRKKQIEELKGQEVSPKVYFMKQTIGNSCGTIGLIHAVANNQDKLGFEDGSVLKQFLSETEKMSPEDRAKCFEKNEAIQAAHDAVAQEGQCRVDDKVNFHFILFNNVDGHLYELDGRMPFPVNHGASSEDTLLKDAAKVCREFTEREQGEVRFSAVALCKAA
# In short: as §1
# UCHL3 = target: T4, UCHL3 (UniProt P15374)
# T4 sequence (whole entry): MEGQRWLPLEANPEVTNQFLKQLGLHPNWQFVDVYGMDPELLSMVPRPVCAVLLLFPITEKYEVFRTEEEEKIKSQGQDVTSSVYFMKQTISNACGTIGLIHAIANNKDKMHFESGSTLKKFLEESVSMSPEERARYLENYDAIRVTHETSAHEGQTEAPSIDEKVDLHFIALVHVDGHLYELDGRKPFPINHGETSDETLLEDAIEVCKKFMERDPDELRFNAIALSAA
# In short: as §1
# UCHL5 = target: T5, UCHL5 (UniProt Q9Y5K5)
# T5 sequence (whole entry): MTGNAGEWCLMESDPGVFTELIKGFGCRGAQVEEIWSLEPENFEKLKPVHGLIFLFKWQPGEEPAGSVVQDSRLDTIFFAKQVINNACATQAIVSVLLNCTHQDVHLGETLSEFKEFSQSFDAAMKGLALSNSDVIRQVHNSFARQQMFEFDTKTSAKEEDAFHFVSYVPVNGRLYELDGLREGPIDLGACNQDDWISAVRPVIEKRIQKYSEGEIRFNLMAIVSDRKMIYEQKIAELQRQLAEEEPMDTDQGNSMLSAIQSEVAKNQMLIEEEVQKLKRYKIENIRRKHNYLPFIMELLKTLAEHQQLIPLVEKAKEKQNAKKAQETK
# In short: as §1
# USP10 = USP10 (UniProt Q14694)
# Chain of USP10 (Q14694 whole entry): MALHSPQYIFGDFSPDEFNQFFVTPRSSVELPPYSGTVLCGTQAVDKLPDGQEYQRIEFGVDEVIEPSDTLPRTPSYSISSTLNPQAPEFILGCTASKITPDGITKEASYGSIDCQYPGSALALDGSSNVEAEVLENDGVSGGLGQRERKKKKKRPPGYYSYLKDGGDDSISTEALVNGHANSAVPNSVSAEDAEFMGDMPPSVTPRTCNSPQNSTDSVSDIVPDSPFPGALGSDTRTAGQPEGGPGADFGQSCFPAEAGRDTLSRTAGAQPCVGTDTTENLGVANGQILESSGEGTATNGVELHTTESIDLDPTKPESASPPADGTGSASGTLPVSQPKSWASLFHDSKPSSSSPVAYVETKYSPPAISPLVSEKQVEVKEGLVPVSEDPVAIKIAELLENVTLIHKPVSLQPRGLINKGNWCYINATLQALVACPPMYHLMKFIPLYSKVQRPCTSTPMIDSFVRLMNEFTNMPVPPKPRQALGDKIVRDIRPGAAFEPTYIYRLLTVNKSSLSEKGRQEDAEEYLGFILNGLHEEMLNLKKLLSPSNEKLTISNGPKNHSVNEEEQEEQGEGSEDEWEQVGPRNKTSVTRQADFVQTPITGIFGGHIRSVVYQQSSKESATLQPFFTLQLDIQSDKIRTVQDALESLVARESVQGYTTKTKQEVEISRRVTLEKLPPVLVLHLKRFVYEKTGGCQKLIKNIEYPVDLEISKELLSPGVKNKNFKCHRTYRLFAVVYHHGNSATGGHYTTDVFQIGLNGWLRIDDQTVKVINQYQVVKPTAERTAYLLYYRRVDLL
# In short: as §1
# USP15 = target: T6, USP15 (UniProt Q9Y4E8)
# T6 sequence (whole entry): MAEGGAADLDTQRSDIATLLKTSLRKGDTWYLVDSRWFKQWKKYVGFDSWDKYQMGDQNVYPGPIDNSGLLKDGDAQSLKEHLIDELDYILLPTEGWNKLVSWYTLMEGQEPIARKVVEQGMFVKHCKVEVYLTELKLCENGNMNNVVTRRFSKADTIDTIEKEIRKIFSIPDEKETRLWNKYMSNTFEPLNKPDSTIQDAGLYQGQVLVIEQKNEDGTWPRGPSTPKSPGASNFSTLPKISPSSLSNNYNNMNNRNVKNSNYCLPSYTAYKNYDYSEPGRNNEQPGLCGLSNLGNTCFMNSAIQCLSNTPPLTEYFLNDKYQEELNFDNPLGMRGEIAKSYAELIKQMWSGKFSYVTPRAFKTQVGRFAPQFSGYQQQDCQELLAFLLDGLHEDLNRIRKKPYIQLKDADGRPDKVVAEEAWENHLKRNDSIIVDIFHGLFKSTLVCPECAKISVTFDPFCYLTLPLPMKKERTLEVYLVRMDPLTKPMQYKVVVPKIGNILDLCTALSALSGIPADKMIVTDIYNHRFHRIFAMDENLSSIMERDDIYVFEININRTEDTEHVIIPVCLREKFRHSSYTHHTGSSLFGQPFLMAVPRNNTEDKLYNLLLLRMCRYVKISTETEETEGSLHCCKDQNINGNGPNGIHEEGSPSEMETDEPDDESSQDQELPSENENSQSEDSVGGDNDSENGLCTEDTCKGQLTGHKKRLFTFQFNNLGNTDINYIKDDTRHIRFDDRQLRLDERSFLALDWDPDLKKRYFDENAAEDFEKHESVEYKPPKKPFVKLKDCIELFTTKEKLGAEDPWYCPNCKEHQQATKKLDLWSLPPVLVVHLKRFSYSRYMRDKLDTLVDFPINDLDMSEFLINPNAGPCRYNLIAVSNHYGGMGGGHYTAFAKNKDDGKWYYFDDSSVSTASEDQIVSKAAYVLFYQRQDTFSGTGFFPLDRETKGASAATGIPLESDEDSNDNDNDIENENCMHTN
# In short: as §1
# USP16 = USP16 (UniProt Q9Y5T5)
# Chain of USP16 (Q9Y5T5 whole entry, looked up): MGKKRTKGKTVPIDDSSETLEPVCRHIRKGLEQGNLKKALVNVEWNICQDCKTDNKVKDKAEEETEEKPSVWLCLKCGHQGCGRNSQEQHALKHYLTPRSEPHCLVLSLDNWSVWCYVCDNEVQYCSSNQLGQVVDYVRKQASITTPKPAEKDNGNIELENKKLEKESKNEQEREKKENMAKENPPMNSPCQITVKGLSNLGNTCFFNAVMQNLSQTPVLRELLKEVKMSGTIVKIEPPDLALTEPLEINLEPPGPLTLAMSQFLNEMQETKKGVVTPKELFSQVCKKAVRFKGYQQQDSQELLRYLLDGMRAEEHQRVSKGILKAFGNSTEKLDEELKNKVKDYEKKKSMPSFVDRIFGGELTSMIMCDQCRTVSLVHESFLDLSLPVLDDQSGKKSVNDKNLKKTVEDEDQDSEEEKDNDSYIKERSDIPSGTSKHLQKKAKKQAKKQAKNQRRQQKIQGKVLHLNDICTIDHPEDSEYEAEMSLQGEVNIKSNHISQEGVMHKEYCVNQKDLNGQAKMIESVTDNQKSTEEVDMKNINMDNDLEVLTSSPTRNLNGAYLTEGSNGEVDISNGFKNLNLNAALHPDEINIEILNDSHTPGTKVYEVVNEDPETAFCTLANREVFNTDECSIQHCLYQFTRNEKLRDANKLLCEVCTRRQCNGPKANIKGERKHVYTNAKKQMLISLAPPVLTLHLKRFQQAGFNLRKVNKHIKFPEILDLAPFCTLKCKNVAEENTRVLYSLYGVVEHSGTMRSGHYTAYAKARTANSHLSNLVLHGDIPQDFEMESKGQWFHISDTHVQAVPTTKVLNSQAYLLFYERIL
# In short: as §1
SMILES,log2 ratio of Biotin-Ahx-Ub-VS probe labelling (OTUD6B),log2 ratio of Biotin-Ahx-Ub-VS probe labelling (OTUD7B),log2 ratio of Biotin-Ahx-Ub-VS probe labelling (PRPF8),log2 ratio of Biotin-Ahx-Ub-VS probe labelling (PSMD7),log2 ratio of Biotin-Ahx-Ub-VS probe labelling (UCHL1),log2 ratio of Biotin-Ahx-Ub-VS probe labelling (UCHL3),log2 ratio of Biotin-Ahx-Ub-VS probe labelling (UCHL5),log2 ratio of Biotin-Ahx-Ub-VS probe labelling (USP10),log2 ratio of Biotin-Ahx-Ub-VS probe labelling (USP15),log2 ratio of Biotin-Ahx-Ub-VS probe labelling (USP16)
O=C(CCl)N1CCC2(CCC(O)CC2)CC1,-0.306,-0.236,-0.102,-0.109,-1.76 (active),0.404,-0.157,-0.17,-0.243,0.0341
N#Cc1ccccc1N1CCN(C(=O)CCl)CC1,-0.533,-0.626,-0.322,-0.0914,-2.04 (active),-0.341,-0.894,-0.051,-0.781,-0.37
Cc1ccc(N2CCC(NC(=O)CCl)C2=O)cc1 (stereo not given),0.0252,-0.741,-0.0776,0.0257,-1.67 (active),0.299,-0.0673,-0.174,0.106,-0.702
Cl.O=C(CCl)NCCc1ncc(F)cc1F,-0.346,-0.663,-0.0362,-0.45,-1.7 (active),0.191,-0.376,-0.075,-0.3,-0.0122
O=C(CCl)N(C1=CCCCC1)C1CC1,-0.00924,-0.39,0.215,0.0445,-1.24 (active),0.218,-0.186,-0.112,-0.209,-0.193
Cc1cccnc1NC(=O)C1CCN(C(=O)CCl)CC1.Cl,-0.127,-0.284,-0.0508,-0.189,-1.33 (active),0.088,-0.328,-0.146,-0.24,0.018
Cc1ccc(CC(CO)CNC(=O)CCl)cc1 (stereo not given),-0.264,-1.12 (active),-0.059,-0.169,-1.92 (active),-0.121,-0.474,-0.0682,-0.199,0.217
O=C(CCl)N1CCC(C(=O)N2CCCC2)CC1,-0.427,-0.121,0.0985,0.0529,-1.3 (active),0.284,0.037,-0.257,-0.395,-0.362
Cc1c(C#N)c(NC(=O)CCl)n(Cc2ccco2)c1C,-0.163,-1.87 (active),0.194,0.0239,-1.43 (active),0.496,-0.133,-0.259,-0.505,-0.818
CC(NC(=O)CCl)c1ccc2[nH]ncc2c1 (stereo not given),-0.241,-1.52 (active),-0.0557,-0.245,-1.1 (active),0.289,-0.328,-0.179,-0.271,-0.601
O=C(CCl)N1CCCC1c1ccsc1 (stereo not given),-0.452,-0.521,0.0505,-0.39,-1.81 (active),-0.121,-0.228,-0.161,-0.548,-0.254
Cn1cc(CN(Cc2ccc(Cl)cc2)C(=O)CCl)cn1,-0.0472,-0.238,0.208,0.0391,-0.602,0.113,-0.221,-0.0261,-0.272,-1.17 (active)
O=C(CCl)N1CCC(O)(Cc2ccc(F)cc2)C1 (stereo not given),0.0617,-0.082,-0.0432,-0.209,-1.12 (active),0.0281,0.116,-0.309,-0.149,0.246
Cl.O=C(CCl)NCc1ccnc(Oc2ccccc2F)c1,-0.263,-0.533,-0.054,-0.0622,-1.49 (active),0.27,-0.282,-0.187,-0.115,0.275
O=C(CCl)Nc1ccc(N2CCCC2=O)cc1,0.116,-0.359,0.162,-0.145,-1.1 (active),0.206,-0.098,-0.0139,0.104,0.0122
